Screen size: about 310,000 compounds; about 14,000 (4.5%) showed an effect of 50% or more. Effects have a minus sign here. The entries come from a sample that favours strong results as a whole.
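Also: peak tail current of the secondary pulse compared with the same well before compound.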

human ether-à-go-go-related gene (hERG) potassium channel, sequence (Q12809 whole entry, looked up): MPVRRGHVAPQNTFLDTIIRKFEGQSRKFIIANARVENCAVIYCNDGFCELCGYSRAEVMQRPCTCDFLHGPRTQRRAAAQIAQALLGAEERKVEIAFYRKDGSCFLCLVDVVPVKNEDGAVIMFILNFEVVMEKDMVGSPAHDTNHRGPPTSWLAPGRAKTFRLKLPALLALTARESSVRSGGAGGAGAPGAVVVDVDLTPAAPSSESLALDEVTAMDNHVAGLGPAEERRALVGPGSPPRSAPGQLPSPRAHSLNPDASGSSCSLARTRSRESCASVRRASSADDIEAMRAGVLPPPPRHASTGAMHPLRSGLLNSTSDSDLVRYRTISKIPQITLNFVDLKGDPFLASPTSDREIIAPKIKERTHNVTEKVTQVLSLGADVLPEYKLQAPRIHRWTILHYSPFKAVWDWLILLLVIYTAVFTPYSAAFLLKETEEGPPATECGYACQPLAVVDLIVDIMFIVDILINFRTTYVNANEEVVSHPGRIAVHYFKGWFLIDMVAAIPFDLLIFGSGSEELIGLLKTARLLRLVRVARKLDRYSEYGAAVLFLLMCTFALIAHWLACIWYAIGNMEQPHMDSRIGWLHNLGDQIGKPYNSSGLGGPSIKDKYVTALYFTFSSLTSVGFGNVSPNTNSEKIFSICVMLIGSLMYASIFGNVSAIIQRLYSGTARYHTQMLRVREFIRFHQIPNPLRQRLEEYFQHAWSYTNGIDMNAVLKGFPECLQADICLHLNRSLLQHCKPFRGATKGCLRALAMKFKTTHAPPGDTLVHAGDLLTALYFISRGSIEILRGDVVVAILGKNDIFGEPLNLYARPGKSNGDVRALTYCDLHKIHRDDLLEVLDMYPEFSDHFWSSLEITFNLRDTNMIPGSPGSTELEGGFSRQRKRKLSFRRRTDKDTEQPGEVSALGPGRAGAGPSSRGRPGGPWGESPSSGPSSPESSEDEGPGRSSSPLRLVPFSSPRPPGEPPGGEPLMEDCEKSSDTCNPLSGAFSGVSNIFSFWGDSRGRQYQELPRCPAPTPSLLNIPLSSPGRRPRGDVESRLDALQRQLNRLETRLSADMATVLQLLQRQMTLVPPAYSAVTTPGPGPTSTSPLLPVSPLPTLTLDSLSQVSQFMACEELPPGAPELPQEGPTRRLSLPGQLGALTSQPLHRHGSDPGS

This test concerns the target human ether-à-go-go-related gene (hERG) potassium channel (human, UniProt Q12809). Briefly: primary screen, population patch clamp on CHO cells stably expressing hERG; higher = less effect of the substance.
`COc1ccc(N(Cc2cc3cc(OC)ccc3[nH]c2=O)S(=O)(=O)c2ccc(NC(C)=O)cc2)cc1`: the “hERG current change (%, negative = inhibition) at 10uM” value was found to be 5.64%.

As to `C=CCOc1ccc(CN(C)C(=O)C2CCCO2)cc1` (stereo not drawn), the “hERG current change (%, negative = inhibition) at 10uM” value is recorded as 2.34%.

In the case of `Cc1occc1C(=O)NNS(=O)(=O)c1ccc(Cl)cc1`, the “hERG current change (%, negative = inhibition) at 10uM” value is 7.64%.

As for `Cc1c(C(=O)Nc2ccccc2C(=O)N2CCCC2)cccc1[N+](=O)[O-]`, the “hERG current change (%, negative = inhibition) at 10uM” value is recorded as 9.76%.

For `COc1ccc(C(=O)N2CCN(C(=O)c3ccc(-c4ccccc4)cc3)CC2)cc1OC`, the “hERG current change (%, negative = inhibition) at 10uM” value is -43.6%.

With `COc1ccc(C(CNCC(O)COc2c(C)ccc(C)c2C)N(C)C)cc1` (stereo not drawn), the “hERG current change (%, negative = inhibition) at 10uM” value is reported as -44.1%.

As for `CN(C)CCCN(C(=O)c1ccc(Br)s1)c1nc2cc3c(cc2s1)OCO3.Cl`, the “hERG current change (%, negative = inhibition) at 10uM” value is listed as -52%.

Regarding `COc1ccc(N2CCN(c3cc(C)c4ccccc4n3)CC2)cc1`, the “hERG current change (%, negative = inhibition) at 10uM” value is 3.95%.

As for `CCn1c(SCc2ccc([N+](=O)[O-])cc2)nnc1C(C)NC(=O)c1ccccc1Br` (stereo not drawn), the “hERG current change (%, negative = inhibition) at 10uM” value is -27.6%.

For the molecule `CCN(c1ccccc1)S(=O)(=O)c1ccc(Cl)c(NC(=O)CN(C)C2CCN(C)CC2)c1`, the “hERG current change (%, negative = inhibition) at 10uM” value is on record as -38.8%.

For the molecule `Cc1ccc(S(=O)(=O)c2c(N)n(CCCO)c3nc4ccccc4nc23)cc1`, the “hERG current change (%, negative = inhibition) at 10uM” value is -21.4%.

As for `Cn1cccc1/C=C1\SC(=S)N(CC(=O)O)C1=O`, the “hERG current change (%, negative = inhibition) at 10uM” value is given as 1.83%.

In the case of `CN1CCN(c2ccc(NC(=O)COc3cccc4ccccc34)cc2)CC1`, the “hERG current change (%, negative = inhibition) at 10uM” value is given as -65.4%.

As to `CC(=O)C(=Nc1ccccc1Cl)NNc1ccc(Cl)cc1`, the “hERG current change (%, negative = inhibition) at 10uM” value is 17.3%.

Take `O=C(Nc1ccc(-c2nnc3n2CCCCC3)cc1)c1ccco1`: the “hERG current change (%, negative = inhibition) at 10uM” value is given as 5.26%.

As to `CCOc1ncccc1C(=O)Nc1cc(S(=O)(=O)N2CCCCC2)ccc1Cl`, the “hERG current change (%, negative = inhibition) at 10uM” value is on record as 20.5%.

With `CCC(=O)c1ccc(OCC(O)CNCCc2ccc(Cl)cc2)cc1` (stereo not drawn), the “hERG current change (%, negative = inhibition) at 10uM” value was -72.1%.

As for `CCN(CC)C(=O)CCc1nnc(CCc2c[nH]c3ccccc23)o1`, the “hERG current change (%, negative = inhibition) at 10uM” value was 6.93%.

`O=c1oc2ccccc2cc1-c1cn2cccnc2n1`: the “hERG current change (%, negative = inhibition) at 10uM” value is on record as 1.91%.

On to `Cc1ccc(S(=O)(=O)N(CC(=O)Nc2ccc(C(N)=O)cc2)C(=O)N2CCN(C)CC2)cc1`, for which the “hERG current change (%, negative = inhibition) at 10uM” value is listed as -0.0686%.

Consider `Cc1cnc(NC(=O)C(C)N2CCN(C)CC2)s1.O=C(O)C(=O)O` (stereo not drawn), for which the “hERG current change (%, negative = inhibition) at 10uM” value is given as 20.7%.

With `CCn1cc(CN2CCc3c([nH]c4ccccc34)C2c2cccc(OC)c2)c(C)n1` (stereo not drawn), the “hERG current change (%, negative = inhibition) at 10uM” value is given as -57.3%.

Regarding `CC(NC(=O)c1ccc(OC2CCN(Cc3ccccn3)CC2)cc1)c1ccccc1` (stereo not drawn), the “hERG current change (%, negative = inhibition) at 10uM” value is on record as -20.3%.

Consider `Cc1ccc(N2CCN(C(=O)c3cc(-c4ccc(F)cc4)[nH]c3C)CC2C)cc1` (stereo not drawn), for which the “hERG current change (%, negative = inhibition) at 10uM” value is -13.3%.

For `CC(=O)Nc1nc(-c2ccccc2)nc(C)c1C(C)=O`, the “hERG current change (%, negative = inhibition) at 10uM” value is listed as -5.89%.

Regarding `CCC(C)(C)NC(=O)C(c1cccnc1)N(C(=O)c1csnn1)c1ccccc1` (stereo not drawn), the “hERG current change (%, negative = inhibition) at 10uM” value stood at -22.7%.

In the case of `CC1CCN(C(C)C(=O)Nc2cc(S(=O)(=O)N3CCCCC3)ccc2Cl)CC1` (stereo not drawn), the “hERG current change (%, negative = inhibition) at 10uM” value is -18.3%.

In the case of `O=C1C=C(/C=C/c2ccccc2)C[C@@H](c2ccc(F)cc2)C1`, the “hERG current change (%, negative = inhibition) at 10uM” value is recorded as -59.7%.

Regarding `COc1ccc(C2C(C(=O)N3CCN(c4ccccn4)CC3)CCC(=O)N2c2cc(OC)c(OC)c(OC)c2)cc1` (stereo not drawn), the “hERG current change (%, negative = inhibition) at 10uM” value is given as 9.77%.

Regarding `O=[N+]([O-])c1ccc2nc(NCCCO)nc(-c3ccccc3)c2c1`, the “hERG current change (%, negative = inhibition) at 10uM” value was -22.7%.

Consider `O=C(NCCCN1CCOCC1)c1cnn2c(-c3ccccc3)cc(-c3ccccc3)nc12`, for which the “hERG current change (%, negative = inhibition) at 10uM” value worked out at -41.3%.

Consider `Cc1ccc(C)n1CCN1CCN(C(=O)CC#N)CC1`, for which the “hERG current change (%, negative = inhibition) at 10uM” value is listed as 16.3%.

For the molecule `CC1(C)CC(=O)C=C(NCCN2CCN(C(=O)Nc3ccc(Cl)c(Cl)c3)CC2)C1`, the “hERG current change (%, negative = inhibition) at 10uM” value came out at -24%.

In the case of `COc1ccc(NC(=O)c2cc([N+](=O)[O-])ccc2O)cc1`, the “hERG current change (%, negative = inhibition) at 10uM” value was -57.6%.

For the molecule `O=c1c2ccccc2c(C=NCCc2ccccc2)c(O)n1Cc1ccccc1`, the “hERG current change (%, negative = inhibition) at 10uM” value is listed as -5.61%.

`Cc1ccc(CSc2sc(C(=O)c3ccccc3)c(N)c2C#N)cc1`: the “hERG current change (%, negative = inhibition) at 10uM” value was 6.41%.

With `CCOCCn1c(COc2ccccc2)nc2ccccc21`, the “hERG current change (%, negative = inhibition) at 10uM” value is -33.6%.

Turning to `Brc1ccc(-c2cn3c(n2)CCc2ccc4cccnc4c2-3)cc1`, the “hERG current change (%, negative = inhibition) at 10uM” value is listed as 12.5%.

As for `Cl.Fc1ccc(Nc2nc(N3CCOCC3)nc(N3CCOCC3)n2)cc1`, the “hERG current change (%, negative = inhibition) at 10uM” value is given as 4.26%.

In the case of `Cn1cc(Cl)c(C(=O)NNC(=S)NC2CCCCC2)n1`, the “hERG current change (%, negative = inhibition) at 10uM” value is 15.4%.

Consider `CCOc1cc(C(=O)N2CCC(CC3CC(c4ccc(Cl)cc4)=NO3)(C(=O)NCC3CCCCC3)CC2)cc(OCC)c1OCC` (stereo not drawn), for which the “hERG current change (%, negative = inhibition) at 10uM” value is given as 1.25%.

Take `Cc1ccc(S(=O)(=O)N(CCC#N)CCN2CCCC2)cc1`: the “hERG current change (%, negative = inhibition) at 10uM” value turned out to be -21.9%.
